What all share (assay): qHTS profiling for inhibitors of Plasmodium falciparum proliferation (AID 504749); also: nearly all actives have a fitted effect of over 60% in size
Common to all, as to conditions: P. falciparum in erythrocytes, SYBR Green DNA, 72 h; series mostly up to 28.7 µM
For orientation: Quantitative high-throughput screening tests each substance at several concentrations.

Experiment [1] concerns DFO2036. In outline: (§1)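 SYBR Green fluorescence of parasite DNA, read after lysis and overnight dark incubation, measured growth over 72 h in erythrocyte culture at 0.3% parasitemia and 2.5% hematocrit. Data normalised to DMSO and 0.29 uM artemisinin, with plate-drift correction.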
Experiment [2] has as its system DIV14. The essentials: as §1
Experiment [3] relates to DIV17. The essentials:
as §1

For experiment [4], the system named is DIV30. In outline: as §1
For experiment [5], the system named is Dd2. The essentials: as §1
Experiment [6] relates to ECU. In outline: as §1
In experiment [7] the test system is FAB9. In outline:
as §1

Experiment [8] deals with GB4. The essentials: as §1
For experiment [9], the system named is HB3. In outline:
as §1

Experiment [10] concerns JCK. In outline:
as §1

Experiment [11] relates to N140. The essentials: as §1
Experiment [12] has as its system P94_40. The essentials:
as §1

Experiment [13] concerns PAD. In outline:
as §1

The test system of experiment [14] is PC15. The essentials: as §1
For experiment [15], the system named is PC26. The essentials: as §1
For experiment [16], the system named is PC49. In outline: as §1
The test system of experiment [17] is SC27B. The essentials: as §1
In experiment [18] the test system is TAB109. In outline: as §1
Experiment [19] has as its system ICS. The essentials: as §1
Experiment [20] deals with P93_24. The essentials: as §1

Results filed as inconclusive are left out. Active and inactive are the calls of the source. Calls follow the shape of the dose curve; as a rule, active = well fitted inhibition curve with a large enough effect; inconclusive = small, poorly fitted or top-dose-only effect; inactive = flat fitted curve, though single readings scatter.
Potency is read from the fitted curve at half-maximal effect.

Take `COc1ccc2cc([C@H](C)C(=O)O)ccc2c1`: the Potency entry in experiment [1], in [2], in experiment [3], in [4], in experiment [5] and in experiment [6] was “inactive” throughout. Further, the Potency entry in experiment [7], in experiment [8], in experiment [9], in [10], in experiment [11] and in [12] was “inactive” in each case. Also, the Potency result in experiment [13], in [14], in experiment [15], in [16], in [17] and in experiment [18] was “inactive” throughout.
For `Cc1cc2c(s1)Nc1ccccc1N=C2N1CCN(C)CC1`, the Potency result in experiment [1], in experiment [2], in [3], in experiment [4], in [5] and in experiment [6] was “inactive” throughout. The Potency entry in [7], in [9], in experiment [19], in [10], in experiment [11] and in [20] was “inactive” in each case. Besides, the Potency result in experiment [12], in experiment [13], in experiment [14], in experiment [16], in experiment [17] and in [18] was “inactive” each time.
Take `COc1ccc(C2(C#N)CCC(C(=O)O)CC2)cc1OC1CCCC1` (centres undefined): the Potency entry in [1], in experiment [2], in experiment [3], in experiment [4], in experiment [5] and in [6] was “inactive” throughout. For the same molecule, the Potency entry in experiment [7], in [8], in [9], in experiment [19], in experiment [10] and in experiment [11] was “inactive” throughout. The Potency entry in [20], in [12], in [13], in experiment [14], in experiment [15] and in [16] was “inactive” each time. Further, the Potency entry in experiment [17] and in experiment [18] was “inactive” in each case.
`COC(=O)C1=C(C)NC(C)=C(C(=O)OCCCN2CCC(c3ccccc3)(c3ccccc3)CC2)C1c1cccc([N+](=O)[O-])c1` (centres undefined): the Potency is 7.94 µM (active) in [1]; 3.38 µM (active) in experiment [2]; 4.26 µM (active) in experiment [3]; 4.78 µM (active) in experiment [4]; 3.55 µM (active) in experiment [5]; 4.47 µM (active) in experiment [6]. The Potency is 1.9 µM (active) in experiment [8]; 8.91 µM (active) in experiment [9]; 1.41 µM (active) in experiment [19]; 5.01 µM (active) in experiment [11]; 3.98 µM (active) in experiment [20]; 4.47 µM (active) in experiment [12]. Also, the Potency in experiment [13] was 10 µM (active); in [14] it was 11.2 µM (active); in experiment [15], 6.01 µM (active); in [17], 3.55 µM (active); in [18], 5.01 µM (active).
On to `CCC1=C(C)CN(C(=O)NCCc2ccc(S(=O)(=O)NC(=O)NC3CCC(C)CC3)cc2)C1=O` (centres undefined), for which the Potency result in experiment [1], in experiment [2], in experiment [3], in experiment [4], in [5] and in experiment [6] was “inactive” throughout. The Potency result in experiment [7], in [8], in [9], in experiment [19], in [10] and in experiment [11] was “inactive” in each case. Also, the Potency result in [20], in [12], in experiment [13], in experiment [14], in experiment [15] and in experiment [16] was “inactive” each time. Besides, the Potency entry in [17] and in experiment [18] was “inactive” each time.
Regarding `COc1cc(OC)c(C(=O)CCCN2CCCC2)c(OC)c1`, the Potency entry in experiment [1], in [2], in [4], in [5], in experiment [6] and in experiment [7] was “inactive” each time. The Potency entry in experiment [8], in experiment [9], in experiment [19], in [10], in [11] and in experiment [20] was “inactive” each time. Also, the Potency entry in experiment [12], in experiment [13], in experiment [14], in [15], in [16] and in experiment [17] was “inactive” throughout. Also, the Potency entry in experiment [18] was “inactive”.
In the case of `CCC[C@@H]1C[C@@H](C(=O)N[C@@H]([C@H]2O[C@H](SC)[C@H](O)[C@@H](O)[C@H]2O)[C@@H](C)O)N(C)C1`, in experiment [5], the Potency is 0.0089 µM (active). In addition, the Potency entry in [7], in experiment [10], in [13], in experiment [14] and in [16] was “inactive” throughout.
For the molecule `CN1CCC(=C2c3ccccc3CCc3sccc32)CC1`, the Potency in experiment [2] is 4.78 µM (active); in [3], 4.26 µM (active); in experiment [5], 5.01 µM (active); in experiment [8], 6.01 µM (active); in [19] it was 8.91 µM (active); in experiment [16] it was 8.91 µM (active). In addition, the Potency entry in [6] and in [7] was “inactive” throughout.
As to `CCN(CC)CCOc1ccc(Cc2ccccc2)cc1`, the Potency result in [1], in [3], in experiment [4], in experiment [5], in experiment [6] and in [7] was “inactive” in each case. Moreover, the Potency entry in experiment [8], in experiment [9], in experiment [19], in [10], in experiment [11] and in [20] was “inactive” throughout. In addition, the Potency entry in experiment [12], in experiment [13], in experiment [14], in [15], in experiment [16] and in experiment [17] was “inactive” each time. In experiment [18], the Potency result was “inactive”.
Turning to `CCc1nc(N)nc(N)c1-c1ccc(Cl)cc1`, the Potency result in experiment [1], in experiment [5], in experiment [10], in [11], in experiment [20] and in [12] was “inactive” in each case. Besides, the Potency entry in [13], in [14], in [16], in [17] and in experiment [18] was “inactive” in each case. Also, the Potency in experiment [6] was 0.0501 µM (active); in experiment [7], 0.0501 µM (active); in [8] it was 0.019 µM (active); in experiment [9], 11.2 µM (active).
For `Cc1c(OCC(F)(F)F)ccnc1CS(=O)c1nc2ccccc2[nH]1` (centres undefined), the Potency result in experiment [1], in experiment [3], in experiment [4], in [5], in experiment [6] and in experiment [7] was “inactive” throughout. The Potency entry in experiment [8], in [9], in experiment [10], in [11], in experiment [20] and in experiment [12] was “inactive” in each case. Also, the Potency result in [13], in experiment [14], in experiment [15], in experiment [16], in [17] and in experiment [18] was “inactive” in each case.
As to `CN(c1nccc(=O)[nH]1)C1CCN(c2nc3ccccc3n2Cc2ccc(F)cc2)CC1`, the Potency result in experiment [1], in experiment [7], in experiment [9], in experiment [10], in experiment [20] and in experiment [13] was “inactive” throughout. Also, the Potency entry in experiment [16] and in [17] was “inactive” throughout. For the same molecule, in [19], the Potency is 10 µM (active).
In the case of `CCN(CCO)CCCC(C)Nc1ccnc2cc(Cl)ccc12` (centres undefined), the Potency entry in experiment [1], in experiment [3], in experiment [4], in experiment [5], in [19] and in experiment [10] was “inactive” in each case. In addition, the Potency result in experiment [11], in experiment [20], in experiment [12], in experiment [13], in [15] and in experiment [16] was “inactive” in each case. Also, the Potency result in [17] and in experiment [18] was “inactive” throughout. The Potency in experiment [7] was 1.41 µM (active); in experiment [9] it was 1 µM (active).
On to `N=C(N)c1ccc2cc(OC(=O)c3ccc(N=C(N)N)cc3)ccc2c1`, for which the Potency in [2] is 7.57 µM (active); in experiment [8], 5.36 µM (active); in experiment [19] it was 7.08 µM (active). Moreover, the Potency entry in [10] and in experiment [13] was “inactive” in each case.
On to `CCCCC(CC)COC(=O)C(C#N)=C(c1ccccc1)c1ccccc1` (centres undefined), for which the Potency entry in experiment [2], in experiment [3], in experiment [4], in experiment [7], in experiment [10] and in [11] was “inactive” each time. Moreover, the Potency entry in [13], in experiment [15] and in experiment [16] was “inactive” throughout. In addition, the Potency in experiment [6] and in experiment [17] was 8.91 µM (active) each time.

These data come from PubChem BioAssay (NCATS).
